PubChem BioAssay (NCATS)
Inconclusive results are not listed. Activity calls are given as the source filed them. Unless noted, calls follow the shape of the dose curve; as a rule, active = well fitted curve in the direction sought with a large enough effect; inconclusive = small, poorly fitted or top-dose-only effect, or another doubt; inactive = no such curve, though single readings can be large; an effect the other way counts as inactive or inconclusive.

What was measured:
[1] = qHTS for Inhibitors of Plasmodium falciparum (DD2) proliferation (AID 504314);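 also: parasite DNA measured by SYBR Green fluorescence after red cell lysis; plate controls were DMSO vehicle for no effect and artemisinin wells for full effect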
How it was run: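 Erythrocytes infected with P. falciparum (0.3% parasitemia, 2.5% hematocrit final) were incubated with compounds for 72 h at 37C, 5% CO2. Parasite DNA was detected by SYBR Green I fluorescence after saponin/Triton lysis, normalized to artemisinin (0.29 uM) and DMSO controls.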

[2] = qHTS for Inhibitors of Plasmodium falciparum (GB4) proliferation (AID 504315);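 also: 0% = DMSO vehicle and -100% = 0.29 µM artemisinin control; nearly all actives have a fitted effect of over 50% in size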
How it was run: (§1)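 Erythrocytes infected with P. falciparum line (0.3% parasitemia, 2.5% hematocrit final) incubated with compounds 72 h at 37 °C, 5% CO2; SYBR Green lysis buffer added, fluorescence read next day. Normalized to 0.29 uM artemisinin and DMSO.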

[3] = qHTS for Inhibitors of Plasmodium falciparum (7G8) proliferation (AID 504316);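 also: series mostly up to about 6.7 µM; 0% = DMSO vehicle and -100% = 0.29 µM artemisinin full kill; nearly all actives have a fitted effect of over 65% in size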
How it was run: as §1

[4] = qHTS for Inhibitors of Plasmodium falciparum (HB3) proliferation (AID 504318);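 also: 0% = DMSO vehicle and -100% = artemisinin control; nearly all actives have a fitted effect of over 60% in size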
How it was run: as §1

[5] = qHTS for Inhibitors of Plasmodium falciparum (CP250) proliferation (AID 504320);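 also: plate controls were DMSO vehicle for no effect and 0.29 µM artemisinin control for full effect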
How it was run: as §1

[6] = biological target: Atrial natriuretic peptide receptor 1 (Homo sapiens) (UniProt P16066); test: Natriuretic polypeptide receptor (hNpr1) antagonism - Pilot CMLD screen (AID 1347052; calls by dose curve;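 also: HEK293 cells with hNpr1 stimulated by hNppA peptide at 0.1 nM; cGMP level read as GloSensor luciferase luminescence after agonist stimulation; series mostly up to about 9.2 µM; % is scaled to controls: 0 for no effect and ±100 for the full control effect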)
Atrial natriuretic peptide receptor 1 (Homo sapiens), sequence (P16066 whole entry, looked up): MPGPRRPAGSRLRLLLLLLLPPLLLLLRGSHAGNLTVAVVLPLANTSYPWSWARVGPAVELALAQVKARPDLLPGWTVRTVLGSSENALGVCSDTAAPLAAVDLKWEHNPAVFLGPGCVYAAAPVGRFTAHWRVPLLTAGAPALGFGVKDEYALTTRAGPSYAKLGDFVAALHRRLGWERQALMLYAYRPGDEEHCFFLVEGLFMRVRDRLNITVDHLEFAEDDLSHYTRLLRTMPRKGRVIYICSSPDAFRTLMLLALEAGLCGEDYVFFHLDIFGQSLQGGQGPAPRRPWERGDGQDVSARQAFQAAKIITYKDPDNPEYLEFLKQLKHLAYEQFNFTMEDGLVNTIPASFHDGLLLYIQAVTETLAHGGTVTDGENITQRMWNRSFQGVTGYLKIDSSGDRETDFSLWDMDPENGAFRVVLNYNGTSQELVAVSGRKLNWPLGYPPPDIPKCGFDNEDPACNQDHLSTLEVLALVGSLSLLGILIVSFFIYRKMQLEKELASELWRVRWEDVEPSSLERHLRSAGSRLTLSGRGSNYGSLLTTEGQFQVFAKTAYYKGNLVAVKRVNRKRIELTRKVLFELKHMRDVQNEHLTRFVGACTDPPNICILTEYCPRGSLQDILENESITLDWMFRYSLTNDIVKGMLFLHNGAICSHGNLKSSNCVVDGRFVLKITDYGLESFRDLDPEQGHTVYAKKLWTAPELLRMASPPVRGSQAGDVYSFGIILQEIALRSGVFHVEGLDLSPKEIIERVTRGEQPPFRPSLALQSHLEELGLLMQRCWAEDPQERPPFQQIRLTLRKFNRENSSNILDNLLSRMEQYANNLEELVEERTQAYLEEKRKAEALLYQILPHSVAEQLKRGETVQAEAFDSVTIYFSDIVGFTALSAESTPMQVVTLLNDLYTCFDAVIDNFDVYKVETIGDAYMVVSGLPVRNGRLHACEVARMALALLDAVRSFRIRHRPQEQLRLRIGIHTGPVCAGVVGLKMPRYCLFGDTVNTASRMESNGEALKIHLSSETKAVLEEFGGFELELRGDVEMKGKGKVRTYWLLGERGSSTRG

COC1=C[C@H](C(=O)NCc2ccccc2)[C@@]2(C)Cc3ccccc3[C@@H]2CC1=O
inactive: Potency [1] | Potency [2] | Potency [3] | Potency [4] | Potency [5] | Potency [6]

O=C(C=Cc1ccc2c(c1)OCO2)c1ccc(F)cc1
inactive: Potency [1] | Potency [2] | Potency [3] | Potency [4] | Potency [5] | Potency [6]

Cc1ccc(O[C@@H]2[C@H](O)CO[C@H]2C=CC#Cc2ccc(C(C)(C)C)cc2)cc1
inactive: Potency [1] | Potency [2] | Potency [3] | Potency [4] | Potency [5] | Potency [6]

COC(=O)CCCC1=CC2=CC(=O)C(C)(OC(=O)c3cccs3)C(=O)C2=CN1CCCOC(C)C (configuration not stated)
inactive: Potency [1] | Potency [2] | Potency [3] | Potency [4] | Potency [5] | Potency [6]

O=C(C=Cc1ccccc1)c1ccccc1O
inactive: Potency [1] | Potency [2] | Potency [3] | Potency [4] | Potency [5] | Potency [6]

CCOC(=O)CN1C(=O)N[C@@H](c2ccccc2)[C@H](C(C)=O)[C@H]1C
inactive: Potency [1] | Potency [2] | Potency [3] | Potency [4] | Potency [5] | Potency [6]

CCCCCCC#C[C@@H]1C=C[C@H](OC(=O)OCC)[C@@H](COC(=O)OCC)O1
inactive: Potency [1] | Potency [2] | Potency [3] | Potency [4] | Potency [5] | Potency [6]

C=CCN1c2ccccc2[C@]23C[C@@H](C(=O)OC)N(C(=O)c4cccs4)C2=NC(C(=O)OC)=C(C(=O)OC)[C@H]13
inactive: Potency [1] | Potency [2] | Potency [3] | Potency [4] | Potency [5] | Potency [6]

O=C(NC(CC1=CCCCC1)c1ccccc1)C(F)(F)F (configuration not stated)
inactive: Potency [1] | Potency [2] | Potency [3] | Potency [4] | Potency [5] | Potency [6]

C=CC1=C2C=C(C3CC3)N(Cc3ccc4c(c3)OCO4)C=C2C(=O)C(C)(OC(=O)c2ccco2)C1=O (configuration not stated)
inactive: activity, negative = inhibition [1] 4.05% [at 1.12 µM] | Potency [2] | Potency [3] | Potency [4] | Potency [5] | Potency [6]

COC1=C[C@H](C(=O)NCc2ccc(Br)cc2)C(C)C(c2ccccc2)CC1=O (some centres not stated)
inactive: Potency [1] | Potency [2] | Potency [3] | Potency [4] | Potency [5] | Potency [6]

C[C@@H]1C=CCCO[C@]12C(=O)N(Cc1ccc(Br)cc1)c1cccc(Br)c12
inactive: Potency [1] | Potency [2] | Potency [3] | Potency [4] | Potency [5] | Potency [6]

CCCCOC(OCCCC)C(O)CSc1ccc2ccccc2c1 (configuration not stated)
inactive: Potency [1] | Potency [2] | Potency [3] | Potency [4] | Potency [5] | Potency [6]

COc1ccc2c(c1)O[C@H](c1ccc3c(c1)OCO3)[C@@H](OC(=O)Nc1ccc(C)c(Br)c1)C2=O
inactive: Potency [1] | Potency [2] | Potency [3] | Potency [4] | Potency [5] | Potency [6]

C#CCNC(=O)[C@H]1C=C(OC)C(=O)C[C@H](c2ccccc2)[C@H]1C
inactive: Potency [1] | Potency [2] | Potency [3] | Potency [4] | Potency [5] | Potency [6]

COC(=O)CC=C1c2ccccc2[C@@H](OC)[C@@H]1C
inactive: Potency [1] | Potency [2] | Potency [3] | Potency [4] | Potency [5] | Potency [6]

COc1cccc([C@@H]2[C@@H](C)CC[C@@H]3C(=O)NC[C@H](O)CN32)c1
inactive: Potency [1] | Potency [2] | Potency [3] | Potency [4] | Potency [5] | Potency [6]

CCCCC1=CC2=C(c3ccco3)C(=O)C(C)(OC(=O)c3ccc(OC)cc3)C(=O)C2=CN1CCCOC(C)C (configuration not stated)
inactive: Potency [1] | Potency [2] | Potency [3] | Potency [4] | Potency [5] | Potency [6]

CCCCc1nc2c(c3c1C[C@H](C)OC3)CN(S(=O)(=O)c1ccc(C)cc1)CC2
inactive: Potency [1] | Potency [2] | Potency [3] | Potency [4] | Potency [5] | Potency [6]

O=C1CCC=C1C(O)c1ccccc1 (configuration not stated)
inactive: Potency [1] | Potency [2] | Potency [3] | Potency [4] | Potency [5] | Potency [6]

CC1(OC(=O)C2CCCC2)C(=O)C=C2C=C(c3ccsc3)OC=C2C1=O (configuration not stated)
inactive: Potency [1] | Potency [2] | Potency [3] | Potency [4] | Potency [5] | Potency [6]

C=CCOC(=O)N[C@@H](c1cccc(OC)c1)[C@@H](C)C=CCC(=O)O
inactive: Potency [1] | Potency [2] | Potency [3] | Potency [4] | Potency [5] | Potency [6]

CCN1C(=NCc2cc(OC)c(OC)c(OC)c2)N[C@@H](c2ccccc2)[C@H](C(=O)OC)[C@H]1C
inactive: Potency [1] | Potency [2] | Potency [3] | Potency [4] | Potency [5] | Potency [6]

C=CCOC(=O)C(C(C)=O)[C@@H](NC(=O)OC)c1cccc(C)c1 (some centres not stated)
inactive: Potency [1] | Potency [2] | Potency [3] | Potency [4] | Potency [5] | Potency [6]

CCOC(=O)CNC(=O)O[C@@H]1C(=O)c2cc(OC)ccc2O[C@H]1c1cccc(OC)c1
inactive: Potency [1] | Potency [2] | Potency [3] | Potency [4] | Potency [5] | Potency [6]

CCOC(=O)CN1C(=O)NC(c2cccc(F)c2)C(C(=O)OC)=C1C (configuration not stated)
inactive: Potency [1] | Potency [2] | Potency [3] | Potency [4] | Potency [5] | Potency [6]

CCCCCCCc1cc2ccccc2c2c(C(=O)OC)cc(C(=O)OC)n12
inactive: Potency [1] | Potency [2] | Potency [3] | Potency [4] | Potency [5] | Potency [6]

COC(=O)C1=C(C)N(Cc2ccccc2)C(=O)NC1c1ccccc1 (configuration not stated)
inactive: Potency [1] | Potency [2] | Potency [3] | Potency [4] | Potency [5] | Potency [6]

C=COC[C@@H]1CN2[C@H](c3ccc(Br)cc3)[C@H](C)CC[C@H]2C(=O)O1
inactive: Potency [1] | Potency [2] | Potency [3] | Potency [4] | Potency [5] | Potency [6]

COc1ccc2c(c1)O[C@H](c1ccc3c(c1)OCO3)[C@@H](OC(=O)NCc1ccc3c(c1)OCO3)C2=O
inactive: Potency [1] | Potency [2] | Potency [3] | Potency [4] | Potency [5] | Potency [6]

C=C(CCN1C=C(C(=O)OCC)C(c2ccccc2)NC1=O)c1ccccc1 (configuration not stated)
inactive: Potency [1] | Potency [2] | Potency [3] | Potency [4] | Potency [5] | Potency [6]

COCCN1C(=O)N[C@@H](c2cccc(C(F)(F)F)c2)[C@H](C(=O)OC)[C@H]1C
inactive: Potency [1] | Potency [2] | Potency [3] | Potency [4] | Potency [5] | Potency [6]

COCC1=C(C(=O)OC)C(c2ccccc2)N(C(C)=O)C(=O)N1 (configuration not stated)
inactive: Potency [1] | Potency [2] | Potency [3] | Potency [4] | Potency [5] | Potency [6]

O=C1Nc2cccc(Br)c2[C@@]12O[C@H](COc1ccccc1)CC1=CCCC12 (some centres not stated)
inactive: Potency [1] | Potency [2] | Potency [3] | Potency [4] | Potency [5] | Potency [6]

CCC(=O)OC1(C)C(=O)C=C2C=C(CCCC(=O)OC)OC=C2C1=O (configuration not stated)
inactive: Potency [1] | Potency [2] | Potency [3] | Potency [4] | Potency [5] | Potency [6]

C[C@@H]1C=CCCO[C@]12C(=O)N(Cc1ccccc1C(F)(F)F)c1ccccc12
inactive: Potency [1] | Potency [2] | Potency [3] | Potency [4] | Potency [5] | Potency [6]

CC=COC(=O)N[C@@H](c1ccccc1)[C@]1(C(C)=O)CCCC1=O
inactive: Potency [1] | Potency [2] | Potency [3] | Potency [4] | Potency [5] | Potency [6]
